Measured values as given in PubChem BioAssay (NCATS).

Assay: High-throughput drug toxicity screening in the BPDCN cell line Gen2.2 (AID 1224824)
Conditions: Gen2.2 BPDCN cells; at 45.8 µM (top of the series) unless noted
Description: Blastic plasmacytoid dendritic cell neoplasm (BPDCN) is a rare, aggressive and largely incurable hematologic malignancy originating from plasmacytoid dendritic cells (pDCs). Although an initial response to chemotherapy is common, BPDCN prognosis is extremely poor and most patients relapse with drug-resistant disease leading to a median overall survival of ~1 year after diagnosis. To explore novel potential therapeutic strategies in BPDCN, we performed a high-throughput drug toxicity screening in BPDCN cell liens, using of a library of 1,912 small molecules, enriched for compounds that are either approved or in early stages of development for cancer therapy.
A total of 500 exponentially growing Gen2.2 cells were seeded per well in 5 uL of media (RPMI + Glutamine, without phenol red plus10% FBS and 1X Pen/Strep) into 1536-well solid white high base tissue culture treated Greiner One Bio Plates (789173-F), using a multidrop combi dispenser and a small sterile cassette. Compounds and controls totaling 23nL per well (negative control DMSO and positive control 9.2 uM Bortezomib-final) were immediately added to the plates using a 1536 head pin tool from Kalypsys. The plates were then covered with stainless steel gasket lids from Kalypsys and incubated for 48 hours at 37C under 95% relative humidity with 5% CO2. After 48 hours, the plates were removed and allowed to reach room temperature before 3 uL of Cell Titer Glo reagent (Promega) were added using an Aurora Flying Reagent Dispenser Bioraptor. The plates were then spun at 1000 rpms to remove bubbles and incubated for 15 minutes at room temperature before reading on a ViewLux using a luminescent filter with a 10 second exposure. The relative luciferase units were used to calculated percent activity using DMSO as 100% and Bortezomib as 0%.

SMILES | cell viability, % of control (lower = more cytotoxic)
O=C(NC[C@H](O)CO)c1ccncc1Nc1ccc(I)cc1F | 5.6%
CCOC(=O)[C@@H](N)CCC(=O)N[C@@H](CSCc1ccccc1)C(=O)N[C@@H](C(=O)OCC)c1ccccc1 | 39.6%
FC(F)(F)c1ccc(C=Cc2nc(COc3ccc(CCCCn4ccnn4)cc3)co2)cc1 | 102%
CCC(=O)OCC(=O)[C@@]1(OC(=O)CC)[C@@H](C)C[C@@H]2[C@H]3CCC4=CC(=O)C=C[C@]4(C)[C@@]3(F)[C@@H](O)C[C@@]21C | 17.4%
CCCCC(F)(F)[C@@]1(O)CC[C@H]2[C@H](CC(=O)[C@@H]2CCCCCCC(=O)O)O1 | 92.5%
Cc1ccc(C2=Nc3ccc(Cl)cc3OC2)cc1 | 73.9%
CN[C@@H](C)[C@H]1[C@H](O)C[C@@]2(C)[C@@H]3CC[C@H]4C(C)(C)[C@@H](NC)CC[C@@]45C[C@@]35CC[C@]12C | 71.1%
OC1CCC(Nc2ncc3nc(Nc4c(F)cc(F)cc4F)n([C@@H]4CCOC4)c3n2)CC1 (stereo not given in full) | 62.2%
CCc1cccc(CC)c1NC(=O)N1Cc2[nH]nc(NC(=O)c3ccc(N4CCN(C)CC4)cc3)c2C1 | 146%
O=C(C=Cc1ccc(O)cc1)c1ccc(O)cc1O | 1.49%
CN(C)S(=O)(=O)c1ccc2c(c1)C(=Cc1cc3c([nH]1)CCCC3)C(=O)N2 | 119%
Cc1cnc(CNC(=O)c2c(=O)c3ccc(N4CCCN(C)CC4)nc3n3c2sc2ccccc23)cn1 | 230% [at 23.2 µM]
Cc1ccc(S(=O)(=O)Nc2nc3ccccc3nc2Nc2ccc3nsnc3c2)cc1 | 7.38% [at 23.2 µM]
CC(C)(C)c1[nH]cnc1C=c1[nH]c(=O)c(=Cc2ccccc2)[nH]c1=O | 15.7% [at 92.2 µM]
C[C@@H](NC(=O)c1ncnc(N)c1Cl)c1ncc(C(=O)Nc2cc(C(F)(F)F)c(Cl)cn2)s1 | 2.67%
CCCCC(C=O)NC(=O)C(CC(C)C)NC(=O)OCc1ccccc1 (stereo not given) | 52.9%
O=C(c1ccc(C(=O)N2CCC(N3CCCC3)CC2)c(Nc2ccccc2)c1)N1CCC(N2CCCC2)CC1 | 483%
CCCCC[C@H](O)C=C[C@H]1[C@H](O)CC(=O)[C@H]1CCCCCCC(=O)O | 64.6%
Oc1cc(O)cc(C=Cc2ccc(O)c(O)c2)c1 | 3.35%
CCOC(=O)[C@H]1O[C@H]1C(=O)N[C@@H](CC(C)C)C(=O)NCCC(C)C | 74.8%

SMILES | cell viability, % of control (lower = more cytotoxic)
NS(=O)(=O)c1ccc(Nc2nc(OCC3CCCCC3)c3[nH]cnc3n2)cc1 | 12%
Cc1ccc(S(=O)(=O)OCC(=O)Nc2ccc(C(=O)O)c(O)c2)cc1 | 96.8%
CN1C(=O)C(Cc2c[nH]c3ccccc23)NC1=S (stereo not given) | 70.1%
NC(N)=Nc1nc(CSCCC(N)=NS(N)(=O)=O)cs1 | 171%
COc1cc2ncn(-c3cc(OCc4ccccc4S(C)(=O)=O)c(C#N)s3)c2cc1OC | 146%
COc1c(C)c2c(c(O)c1CC=C(C)CCC(=O)OCCN1CCOCC1)C(=O)OC2 | 164%
O=C(NCCCCN1CCOCC1)c1cc2ccccc2o1 | 213%
CC1CNc2c(cccc2S(=O)(=O)N[C@@H](CCCN=C(N)N)C(=O)N2CC[C@@H](C)C[C@@H]2C(=O)O)C1 (stereo not given in full) | 225%
CC(=O)OCC(=O)[C@@]1(O)CC[C@H]2[C@@H]3CCC4=CC(=O)C=C[C@]4(C)[C@@H]3[C@@H](O)C[C@@]21C | 165%
C[C@@H]1[C@H](O)[C@@H](C)C=CC=CC=CC=CC=CC=CC=C[C@H](O[C@@H]2O[C@H](C)[C@H](O)[C@H](N)[C@@H]2O)C[C@@H]2O[C@](O)(C[C@@H](O)C[C@@H](O)[C@H](O)CC[C@@H](O)C[C@@H](O)CC(=O)O[C@H]1C)C[C@H](O)[C@@H]2C(=O)O | 485%
OC(c1cc(C(F)(F)F)nc2c(C(F)(F)F)cccc12)C1CCCCN1 (stereo not given) | 9.36%
COc1nc(C)cnc1NS(=O)(=O)c1cccnc1-c1ccc(-c2nnco2)cc1 | 379%
Nc1ncnc2c1ncn2[C@@H]1O[C@H](CO)[C@@H](O)[C@@H]1O | 108%
N#Cc1c(N(CC(=O)O)CC(=O)O)sc(C(=O)O)c1CC(=O)O | 5.77%
O=S(=O)(NCCNCC=Cc1ccc(Br)cc1)c1cccc2cnccc12 | 247%
CCCCc1ccc(NS(=O)(=O)c2ccc(C)c(C(=O)N3CCN(c4cccc(C)c4C)CC3)c2)cc1 | 425%
COc1nccc(-c2c(-c3ccc(F)cc3)ncn2C2CCNCC2)n1 | 136%
Cc1ccc2c(c1)c1c(n2CCc2ccc(C)nc2)CCN(C)C1 | 163%
CCC=CC[C@H]1C(=O)CC[C@@H]1CC(=O)OC | 137%
CC1(C)[C@H]2CC[C@]3(C)[C@@H](C(=O)C=C4[C@@H]5C[C@@](C)(C(=O)O)CC[C@]5(C)CC[C@]43C)[C@@]2(C)CC[C@@H]1O | 139%
